Reference: PubChem BioAssay (Tox21)
“And” between values parts separate entries of the source, which are not always exact repeats. Equal values may be shown once. Inconclusive results are not listed. The source made the active and inactive calls. The call rests on the fitted dose curve; in most records, active means well fitted cell-killing curve with a large enough effect in the repeat runs; inconclusive means weak or mixed curves, or effect the other way; inactive means flat fitted curve, though single readings scatter.
On the % scale 0 is the no-effect control and ±100 the full control effect; potency means the concentration at half of the fitted maximal effect.

Assay: qHTS RealTime-Glo MT Cell Viability Assay in HEK293 cells - 40 hour (AID 1224874); further: nearly all actives have a fitted effect of over 50% in size
Details: RealTime-Glo luminescence; max response: hits give low values
In short: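 Kinetic, non-lysing viability readout. Seed HEK293 (600/well) with reagent, incubate 5 h at 37 C/5% CO2, pin 23 nL compound in DMSO, incubate at 37 C, read luminescence at 0, 8, 16, 24, 32, 40 h.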
For `Cn1cnc2c1c(=O)[nH]c(=O)n2C`, the max response was 8.97% (inactive) and 7.21% (inactive).
For `CN/C(=C\[N+](=O)[O-])NCCSCc1ccc(CN(C)C)o1`, the max response was 4.86% (inactive) and 0.756% (inactive).
In the case of `CC(=O)c1ccc(S(=O)(=O)NC(=O)NC2CCCCC2)cc1`, the max response is reported as 0.507% (inactive) and 8.7% (inactive) and 3.73% (inactive).
For `Cc1cccc2ccccc12`, the max response was 3.52% (inactive) and 3.07% (inactive).
With `CCOC(=O)C(C)(C)Oc1ccc(Cl)cc1` the max response was 0.886% (inactive) and 6.32% (inactive) and -3.11% (inactive).
With `NC(=O)NO` the max response was 19.8% (inactive) and 1.62% (inactive).
In the case of `COCC(C)N` (stereo not given), the max response is reported as 4.72% (inactive) and 4.68% (inactive).
For `COC(=O)c1ccc(C=O)cc1`, the max response was -13.1% (inactive) and 1.66% (inactive).
With `O=C1OC(c2ccc(O)cc2)(c2ccc(O)cc2)c2ccccc21` the max response was -0.757% (inactive).
In the case of `CCCCOCCOCCSC#N`, the max response is reported as 7.99% (inactive) and 2.19% (inactive).
For `Cc1c(N(C)CS(=O)(=O)O)c(=O)n(-c2ccccc2)n1C`, the max response was -0.4% (inactive) and 7.69% (inactive).
With `O=C(O)CCCCC1CCSS1` (stereo not given) the max response was 9.73% (inactive) and 12.3% (inactive) and 7.95% (inactive).
In the case of `CC(C)(C)NCC(O)c1ccc(O)c(CO)c1` (stereo not given), the max response is reported as 9.56% (inactive) and 4.37% (inactive).
With `O=C(O)Cc1cccc2ccccc12` the max response was 0.279% (inactive) and 2.27% (inactive) and -0.352% (inactive).
With `CC1=C(/C=C/C(C)=C/C=C/C(C)=C/C(=O)O)C(C)(C)CCC1` the max response was -20% (inactive) and -18.8% (inactive) and -12.7% (inactive).
In the case of `C[C@]12C[C@H](O)[C@H]3[C@@H](CCC4=CC(=O)CC[C@@]43C)[C@@H]1CC[C@@H]2C(=O)CO`, the max response is reported as -9.57% (inactive).
In the case of `CCCCOCCOCCOC(C)=O`, the max response is reported as 7.04% (inactive) and 1.04% (inactive).
In the case of `COc1ccccc1NC(=O)CC(C)=O`, the max response is reported as -0.191% (inactive) and 6.19% (inactive).
In the case of `CCCCOC(=O)CCCCCCCCC(=O)OCCCC`, the max response is reported as 14.7% (inactive) and 5.35% (inactive).
With `Cc1cccc(C)c1O` the max response was 9.86% (inactive) and 0.971% (inactive).
For `NC(=O)OCC(COC(N)=O)c1ccccc1`, the max response was 1.64% (inactive) and -0.593% (inactive).
For `COc1cc(O)c(C(=O)c2ccccc2)cc1S(=O)(=O)O`, the max response was 0.237% (inactive) and 12.7% (inactive) and -17.6% (inactive).
For `C#C[C@]1(O)CC[C@H]2[C@@H]3CCc4cc(O)ccc4[C@H]3CC[C@@]21C`, the Potency was 6.87 µM (active) and 21.9 µM (active).
With `CCN(CC)CCOC(=O)c1ccc(N)cc1` the max response was -6.53% (inactive) and -0.799% (inactive).
With `N[C@@H](Cc1c[nH]c2ccccc12)C(=O)O` the max response was 11.5% (inactive).
With `CCN1CCCC1=O` the max response was 0.414% (inactive) and 1.37% (inactive).
In the case of `Nc1cccc(N)c1`, the max response is reported as 6.95% (inactive) and 5.34% (inactive) and 0.651% (inactive).
In the case of `CC(=O)Oc1ccccc1C(=O)O`, the max response is reported as -0.0178% (inactive) and 14.7% (inactive) and 2.62% (inactive).
With `COCCOCCOC` the max response was 13% (inactive) and 10.3% (inactive).
For `CC(=O)OC/C=C(C)/C=C/C=C(C)/C=C/C1=C(C)CCCC1(C)C`, the max response was -17.8% (inactive) and 3.29% (inactive) and 17.2% (inactive).
